# Screens from PubChem.
# BAZ2B inh – blocks human BAZ2B; Q9UIF8; AlphaScreen BAZ2B-H3K14Ac peptide displacement; Potency, µM (series often up to 114 µM), inactives show at the top dose activity change, negative = inhibition, usual class: inhibitors; 360,000 tested, 4.4% active; AID 504333; note: % is set by controls: 0 for no effect and ±100 for the full control effect; nearly all actives have a fitted effect of over 60% in size
#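 Compounds, titrated to a top concentration of 110 uM, were incubated 30 min at room temperature with preformed BAZ2B/acetyl-K14 H3 peptide complex (50 nM each). Proximity signal was measured by AlphaScreen after 20 min with beads.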
# GLS inh – inhibitors of human glutaminase (GLS). O94925. GLS enzymatic activity, qHTS titration. Potency, µM (titrated, usually from 45.5 µM), for inactives: top-dose activity change, negative = inhibition, usual class: inhibitors. 410,000 tested, 0.21% active; note: % is set by controls: 0 for no effect and ±100 for the full control effect
#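 Two-point fluorescence kinetic (t0, 30 min RT) for hKGA; glutamate detected via glutamate oxidase–HRP–Amplex Red. Substrate: 1 mM L-glutamine solution; buffer 45 mM KH2PO4, pH 8.2.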
# JMJD2A Tudor – JMJD2A Tudor domain (human) inhibition; 390,000 tested, 4.4% active; AlphaScreen JMJD2A-Tudor / H3K4me3 peptide binding; AID 504339; Potency, µM (series often up to 114 µM), without a hit: at the highest dose activity change, negative = inhibition, hits mostly inhibitors; O75164; note: % is set by controls: 0 for no effect and ±100 for the full control effect; nearly all actives have a fitted effect of over 50% in size
# G9a block – blocks human histone lysine methyltransferase G9a; Q96KQ7; G9a H3K9 monomethylation, AlphaScreen, 2 h; Potency, µM (series often up to 102 µM), for the others: top-dose activity, negative = inhibition, most hits filed as inhibitors; 350,000 tested, 8.8% active; AID 504332; note: % is set by controls: 0 for no effect and ±100 for the full control effect; nearly all actives have a fitted effect of over 75% in size
# Target sequence (Q96KQ7 913-1193 limits assumed): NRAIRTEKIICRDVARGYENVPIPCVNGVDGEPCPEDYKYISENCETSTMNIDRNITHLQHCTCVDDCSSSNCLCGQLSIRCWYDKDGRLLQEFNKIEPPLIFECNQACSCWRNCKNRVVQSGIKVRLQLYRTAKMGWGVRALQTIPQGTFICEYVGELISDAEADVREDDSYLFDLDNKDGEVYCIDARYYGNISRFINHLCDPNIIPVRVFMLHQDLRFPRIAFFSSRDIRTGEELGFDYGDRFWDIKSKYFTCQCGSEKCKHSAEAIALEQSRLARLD
#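 Compounds were preincubated with 20 nM G9a for 15 min, after which biotinylated H3K9 peptide (500 nM) and SAM (20 uM) started a 2 h room-temperature reaction. Monomethylated product was quantified by antibody-based AlphaScreen chemiluminescence.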
# HP1b binding inh – blocks HP1-beta chromodomain binding to methylated histone tails | Potency, µM (doses to about 114 µM), for the others: at the highest dose activity change, negative = inhibition, most hits filed as inhibitors | P83916 | AID 540317 | AlphaScreen HP1-beta / biotin-H3K9me3 peptide binding | 390,000 tested, 0.56% active; note: nearly all actives have a fitted effect of over 70% in size
# Target sequence (P83916 whole entry, looked up): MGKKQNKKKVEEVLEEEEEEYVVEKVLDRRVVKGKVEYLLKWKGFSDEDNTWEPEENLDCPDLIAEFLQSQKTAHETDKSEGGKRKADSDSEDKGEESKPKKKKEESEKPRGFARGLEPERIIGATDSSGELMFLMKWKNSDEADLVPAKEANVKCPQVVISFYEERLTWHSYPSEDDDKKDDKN
#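 Compound inhibition of the preformed complex between 50 nM HP1-beta and 50 nM biotinylated H3K9me3 peptide was read by AlphaScreen. Buffer was PBS pH 7.4 with 0.01% Tween-20. Incubations ran 30 min at room temperature, with 10 ug/mL donor/acceptor beads.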
# L3MBTL1 block – inhibitors of human L3MBTL1; Q9Y468; AlphaScreen L3MBTL1–H3K9me1 peptide binding; Potency, µM (series often up to 57.1 µM), inactives show at the highest dose activity, negative = inhibition, actives largely listed as inhibitors; 230,000 tested, 0.66% active; note: % is set by controls: 0 for no effect and ±100 for the full control effect; nearly all actives have a fitted effect of over 60% in size
#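 Displacement of a biotinylated histone H3(1-15) peptide monomethylated at Lys9 (75 nM) from L3MBTL1 (50 nM) was measured by AlphaScreen after a 30 min room-temperature compound incubation; cefsulodin titration served as intraplate control.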
# An asterisk follows results filed as active; ? = inconclusive; nt = no result given; [ ] = remark or other dose. In the library only some 10% were active in any assay of this set; here they are far more common. Calls come from the whole dose curve; as a rule, active = well fitted curve in the direction sought with a large enough effect; inconclusive = small, poorly fitted or top-dose-only effect, or another doubt; inactive = no such curve, though single readings can be large; an effect the other way counts as inactive or inconclusive. Potency is the fitted concentration of half-maximal effect.
SMILES,BAZ2B inh,GLS inh,JMJD2A Tudor,G9a block,HP1b binding inh,L3MBTL1 block
CCN(CC)C(=O)c1sc2c(c1C)c(=O)n(Cc1ccccc1)c(=O)n2Cc1ccccc1C,-19%,1%,-20%,-6%[59 µM],5%,nt
CCCCC1CN2CCc3c([nH]c4ccccc34)C2(C)C1 (configuration not stated),?,1%,1%[57.1 µM],79µM*,20%,-1%
COc1ccc(S(=O)(=O)/N=C2/NC(=O)/C(=C\c3cc(OC)c(OC)cc3[N+](=O)[O-])S2)cc1,?,-1%,-32%,-45%[59 µM],-6%,nt
COC(=O)c1ccc(C)c(NC(=O)CSc2sc3c(O)cc(=O)[nH]c3c2C#N)c1,50µM*,-22%,50µM*,?,-38%,nt
CCC1CC=CC2C1C(=O)N(Cc1ccccc1)C2c1cccc([N+](=O)[O-])c1 (configuration not stated),nt,nt,-12%,nt,38%,nt
Cc1ccc2oc(=O)cc(CN3CCN(Cc4ccccc4)CC3)c2c1,-2%,-2%,-19%,50µM*,18%,nt
NC(=O)C1CCN(c2nc(-c3ccccc3-c3ccccc3)cs2)CC1,?,7%,45µM*,-1%[12.7 µM],-15%,-11%
Cc1ccc2c(c1)NCCO2,nt,25%,50µM*,?,10%,-4%
O=c1c2c3c(sc2n(Cc2ccc(F)cc2Cl)c(=O)n1-c1ccc(Cl)cc1)CCC3,-2%,-7%,-20%,27%[59 µM],65%,nt
S=c1[nH]nc(-c2ccncc2)n1Cc1ccccc1,nt,21%,7.9µM*,10µM*,26%,0%
Cc1ccc2nc3sc(C(=O)N4CCOCC4)c(N)c3cc2c1,-2%,-15%,?,14µM*,47%,2%
N=C(N)n1cccn1,nt,3%,nt,?,nt,nt
Cc1oc2c(c1C(=O)N1CCC(C)CC1)C(=O)c1ccccc1C2=O,?,1%,-26%,?,17%,-5%
COc1ccc(-c2onc(C)c2C)cc1S(=O)(=O)NCc1ccc(C)o1,?,7%,-29%,-5%[59 µM],10%,nt
COC(=O)c1sc(NC(=O)c2ccco2)c(C#N)c1C,-25%,9%,-13%,35µM*,-25%[57 µM],nt
CN(C)c1ccc(P(=O)(COc2ccc([N+](=O)[O-])cc2)c2ccc(N(C)C)cc2)cc1,25µM*,-8%,22µM*,nt,?,-41%
Cn1c(=O)c(=O)n(C)c2cc(N3CCCCC3)c(NS(=O)(=O)c3ccc([N+](=O)[O-])cc3)cc21,-37%,4%,-31%,32µM*,39%,nt
Cc1cccc(C(=O)Nc2cc3c(cc2N2CCCCC2)n(C)c(=O)c(=O)n3C)c1,0%,1%,2%,4%[59 µM],30%,nt
O=C(O)/C=C\C(=O)Nc1ccc(N2CCN(c3ccc(Cl)cc3)CC2)cc1,?,26%,-34%,10µM*,-2%,?
C=CCOc1ccc(C(=O)N(Cc2ccc(N(C)C)cc2)C2CCS(=O)(=O)C2)cc1 (configuration not stated),?,1%,?,50µM*,-21%,?
O=C(NC(=S)N1CCN(C2CCCCC2)CC1)c1ccccc1,-24%,1%,-17%,50µM*,-11%,6%
O=[N+]([O-])c1cccnc1SCc1ccccc1,32µM*,-2%,14µM*,45µM*,35µM*,nt
CCOc1ccc(CCNC(=O)COC(=O)/C=C/c2ccco2)cc1OCC,-22%,-1%,-20%,6%,6%,nt
Cc1c(CCNC(=O)C(C)(C)C)sc2nc(-c3ccc(F)cc3)nn12,4%,0%,0%,?,26%,nt
C/C(=N/NC(N)=S)c1ccc(Br)s1,-17%,20%,-35%,16µM*,12%,-7%
SMILES,BAZ2B inh,GLS inh,JMJD2A Tudor,G9a block,HP1b binding inh,L3MBTL1 block
N#Cc1ccc(OCC(=O)NN2Cc3ccccc3C2=N)cc1,2%,2%,?,-40%,15%,14%
COc1cccc([C@@H]2CC=C(C(=O)O)[C@H](c3ccccc3F)N2S(=O)(=O)c2ccc(C)cc2)c1,79µM*,33%,-6%,14%[2.33 µM],53%,-28%
CCOc1ccccc1Nc1nc(-c2cccc(Cl)c2)c2c(n1)-c1ccccc1OC2,?,2%,56µM*,25µM*,-33%,nt
O=C(CC1CCCCC1)NC1CCCC1,12%,1%,4%,7%[2.33 µM],43%,nt
COc1ccc(-n2c(=S)[nH]c3[nH]ncc3c2=O)cc1,?,-8%,?,nt,37%,5%
Cc1ccc2nc(-c3ccc(C)o3)c(Nc3ccc(Cl)cc3)n2c1,nt,nt,-22%,nt,39%,nt
Cc1ccc(NC(=O)Cn2nc3c(cc2=O)CCCC3)cc1Cl,-1%,-25%,-15%,5%[59 µM],20%[57 µM],nt
CSc1sc2ccccc2[n+]1CCCS(=O)(=O)[O-],-38%,16%,89µM*,10µM*,6%,7%
CCOC(=O)COc1ccc2ccccc2c1/C=C/[N+](=O)[O-],-31%,5%,-14%,18µM*,7%,2%
CN(C(=O)COC(=O)c1ccc2c(c1)NC(=O)CS2)C1CCS(=O)(=O)C1 (configuration not stated),6%,0%,-5%,50µM*,16%,1%
Cc1cccc(NC(=S)NC(=O)/C=C/c2ccco2)n1,?,11%,?,-9%[12.7 µM],-10%,nt
COc1ccc2c(c1)c1c(c(=O)n(-c3ccccc3C)c(=O)n1Cc1c(F)cccc1Cl)n2C,-2%,-2%,-11%,2%[59 µM],35%,nt
N#CC1(NC(=O)CSc2nnc(-c3ccccc3F)o2)CCCCC1,-1%,0%,-9%,40µM*,-21%,-5%
Cc1ccc(-n2c(-c3ccco3)n[nH]c2=S)cc1,-12%,-10%,22µM*,nt,-17%,11%
Cc1cc(C)cc(NC(=O)Cn2cc3c(n2)CCCCC3)c1,-5%,nt,nt,?,nt,nt
Cc1ccc(N2C(=O)CS(=O)(=O)C23C(=O)N(Cc2ccc(Cl)cc2)c2ccccc23)cc1C (configuration not stated),4%[57.1 µM],-7%,-16%,-47%[59 µM],28%,nt
COc1cccc(C(=O)Nc2ccc(-c3nc4ccccc4s3)cc2Cl)c1,4%,1%,-7%,14%[59 µM],21%,nt
CCN(CC)C(=O)Cn1cc(C(=O)C(=O)N2CCN(c3ccc([N+](=O)[O-])cc3)CC2)c2ccccc21,-23%,-4%,-17%,17%,-1%,nt
